# Assay results reported in PubChem BioAssay (EPA / NIEHS).
# Results filed as inconclusive are left out. The source made the active and inactive calls. Rule for the calls: active = hit-call score of the fitted dose curve at least 0.9, where 1 is the maximum; inconclusive = response in the unintended direction; inactive = score below 0.9.
# Key:
# [1] = target: Cellular tumor antigen p53 (Homo sapiens) (UniProt P04637); test: TOX21_p53_BLA_p2_ratio: Tox21 HCT-116 p53 Agonism Beta-lactamase Assay, Ratio, Phase 2 (AID 2283592)
# How it was run: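 Ratio endpoint: beta-lactamase cleavage of CCF4-AM, blue (460 nm) over green (530 nm). HCT116 reporter line; 16 h treatment, 37C; substrate 2 h RT.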
# [2] = target: Cellular tumor antigen p53 (Homo sapiens) (UniProt P04637); test: TOX21_p53_BLA_p3_ratio: Tox21 HCT-116 p53 Agonism Beta-lactamase Assay, Ratio, Phase 3 (AID 2283596)
# How it was run: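 Cells were seeded at 4000/well, rested 5 h at 37C, then dosed with DMSO compound solutions (217-fold dilution) for 16 h. CCF4-AM substrate was loaded for 2 h at room temperature, and the 460/530 nm emission ratio was fitted for gain of signal versus DMSO.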
# [3] = target: Cellular tumor antigen p53 (Homo sapiens) (UniProt P04637); test: TOX21_p53_BLA_p5_ratio: Tox21 HCT-116 p53 Agonism Beta-lactamase Assay, Ratio, Phase 5 (AID 2283599)
# How it was run: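 HCT-116 p53-bla cells (4000/well) plated 5 h, dosed with compound (217-fold DMSO dilution) for 16 h at 37 C; CCF4-AM substrate 2 h at room temperature. Activity is the 460/530 nm emission ratio (405 nm excitation), fitted in gain-of-signal direction versus DMSO.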
# [4] = target: Cellular tumor antigen p53 (Homo sapiens) (UniProt P04637); test: TOX21_p53_BLA_p4_ratio: Tox21 HCT-116 p53 Agonism Beta-lactamase Assay, Ratio, Phase 4 (AID 2283601)
# How it was run: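 HCT-116 p53 beta-lactamase reporter cells (4000/well) preincubated 5 h, then compound (217-fold dilution of DMSO stock) for 16 h at 37C. CCF4-AM substrate added 2 h at room temperature; 460/530 nm emission ratio fitted upward versus DMSO.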
# [5] = TOX21_p53_BLA_p5_viability: Viability Assessment in the Tox21 HCT-116 p53 Agonism Beta-lactamase Assay, Phase 5 (AID 2283600)
# How it was run: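 Luciferase-coupled ATP quantitation of cells treated for 16 h (37C, 5% CO2) with test chemicals delivered in DMSO via a 217-fold dilution; 4000 cells/well; reagent incubated 30 min at room temperature before luminescence reading.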
# Sequence of Cellular tumor antigen p53 (Homo sapiens) (P04637 whole entry, looked up): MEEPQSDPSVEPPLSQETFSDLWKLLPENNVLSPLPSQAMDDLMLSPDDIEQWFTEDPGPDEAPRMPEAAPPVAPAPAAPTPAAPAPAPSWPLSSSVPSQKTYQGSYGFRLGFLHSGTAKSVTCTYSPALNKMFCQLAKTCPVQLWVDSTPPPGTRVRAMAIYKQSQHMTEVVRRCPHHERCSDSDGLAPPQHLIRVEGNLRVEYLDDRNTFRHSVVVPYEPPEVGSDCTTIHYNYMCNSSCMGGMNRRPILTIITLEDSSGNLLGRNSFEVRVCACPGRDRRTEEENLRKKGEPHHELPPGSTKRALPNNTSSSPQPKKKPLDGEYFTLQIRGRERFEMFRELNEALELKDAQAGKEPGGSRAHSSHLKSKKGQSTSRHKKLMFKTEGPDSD
smiles,measurement,setting,value
COc1ccc(-c2nc3ccc(C4=NNC(=O)CC4C)cc3[nH]2)cc1 (stereo not given),AC50,[1],17.1 µM (active)
same,AC50,[2],21.5 µM (active)
same,AC50,[3],16.3 µM (active)
same,AC50,[4],15 µM (active)
COC(=O)C(C)(C)C,outcome,[1],inactive
same,outcome,[2],inactive
same,outcome,[3],inactive
same,outcome,[5],inactive
same,outcome,[4],inactive
NC1[C@H]2CN(c3nc4c(cc3F)c(=O)c(C(=O)O)cn4-c3ccc(F)cc3F)C[C@@H]12 (stereo not given in full),AC50,[1],30.4 µM (active)
same,AC50,[2],27.3 µM (active)
same,outcome,[3],inactive
same,outcome,[4],inactive
CCCCc1ccc2nc(NC(=O)OC)[nH]c2c1,outcome,[1],inactive
same,AC50,[2],0.0408 µM (active)
same,outcome,[3],inactive
same,outcome,[4],inactive
CC(C)N=C=NC(C)C,outcome,[1],inactive
same,outcome,[2],inactive
same,outcome,[3],inactive
same,outcome,[5],inactive
same,outcome,[4],inactive
COc1cc(Nc2c(C#N)cnc3cc(OCCCN4CCN(C)CC4)c(OC)cc23)c(Cl)cc1Cl,outcome,[1],inactive
same,AC50,[2],17.8 µM (active)
same,AC50,[3],10.9 µM (active)
same,AC50,[4],7.74 µM (active)
Cc1ncc(COP(=O)(O)O)c(CN)c1O,outcome,[1],inactive
same,outcome,[2],inactive
same,outcome,[3],inactive
same,outcome,[5],inactive
same,outcome,[4],inactive
CN1CCN(c2c(F)cc3c(=O)c(C(=O)O)cn4c3c2SCC4)CC1,outcome,[1],inactive
same,outcome,[2],inactive
same,outcome,[3],inactive
same,outcome,[4],inactive
Cc1ccc(Cl)c(N)c1Cl,outcome,[1],inactive
same,outcome,[2],inactive
same,outcome,[3],inactive
same,outcome,[4],inactive
Cc1cc(=O)c(C(=O)N[C@@H](C(=O)N[C@@H]2C(=O)N3C(C(=O)O)=C(CSc4nnnn4C)CS[C@H]23)c2ccc(O)cc2)c[nH]1,outcome,[1],inactive
same,outcome,[2],inactive
same,outcome,[3],inactive
same,outcome,[5],inactive
same,outcome,[4],inactive
CNC(=O)NC,outcome,[1],inactive
same,outcome,[2],inactive
same,outcome,[3],inactive
same,outcome,[4],inactive
O=Cc1ccc(F)c(Br)c1,outcome,[1],inactive
same,outcome,[2],inactive
same,outcome,[3],inactive
same,outcome,[4],inactive
O=C1c2ccccc2C(=O)C1c1ccccc1,outcome,[1],inactive
same,outcome,[2],inactive
same,outcome,[3],inactive
same,outcome,[4],inactive
CC[C@]12CCCN3CCc4c(n(c5ccccc45)C(=O)C1)[C@@H]32,AC50,[1],3.57 µM (active)
same,AC50,[2],4.33 µM (active)
same,AC50,[3],5.58 µM (active)
same,AC50,[4],3.51 µM (active)
